# Measured values reported in article PMC7862700, “An all-to-all approach to the identification of sequence-specific readers for epigenetic DNA modifications on cytosine”.
# Tests used:
# Assay in all cases: DAPPL (digital affinity profiling via proximity ligation, sequencing); 10 mM Tris-HCl pH 7.5, 50 mM NaCl, 1 mM DTT, 4% glycerol, room temperature, 30 min; GST-TFs on glutathione beads, 16-mer random dsDNA library, 0.1% formaldehyde crosslink after washing; high values mean tight binding
# Details in all cases: protein: recombinant; tags: N-terminal GST; dsDNA, one strand shown
# [1] = target: T1, FEV (Homo sapiens, UniProt Q99581 1-238)
# T1 sequence: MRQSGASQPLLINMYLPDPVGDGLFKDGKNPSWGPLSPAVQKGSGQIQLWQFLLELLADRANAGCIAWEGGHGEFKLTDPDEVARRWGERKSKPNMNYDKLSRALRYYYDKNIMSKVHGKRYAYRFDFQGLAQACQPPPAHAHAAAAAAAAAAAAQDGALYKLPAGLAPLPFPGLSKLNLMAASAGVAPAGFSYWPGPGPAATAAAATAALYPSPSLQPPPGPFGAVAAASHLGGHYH
# In short: (§1)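 A tag-only sample was pooled with DNA-barcoded human transcription factors that had been expressed in yeast as GST fusions and captured on glutathione beads. The pools were incubated for 30 min at room temperature with 200 nmole of a random double-stranded 16-mer DNA library in Tris/NaCl/DTT/glycerol buffer, then washed, crosslinked with 0.1% formaldehyde, proximity-ligated (BsaI/T4 ligase, 1 h, 37 °C), PCR-amplified and sequenced on an Illumina NextSeq500. Binding signal is each hexamer's read frequency for a factor divided by its frequency for the tag-only sample.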
# [2] = target: ETV5 (Homo sapiens, UniProt P41161 1-510)
# In short: as §1
# [3] = target: T2, SPIC (Homo sapiens, UniProt Q8N5J4 1-248)
# T2 sequence: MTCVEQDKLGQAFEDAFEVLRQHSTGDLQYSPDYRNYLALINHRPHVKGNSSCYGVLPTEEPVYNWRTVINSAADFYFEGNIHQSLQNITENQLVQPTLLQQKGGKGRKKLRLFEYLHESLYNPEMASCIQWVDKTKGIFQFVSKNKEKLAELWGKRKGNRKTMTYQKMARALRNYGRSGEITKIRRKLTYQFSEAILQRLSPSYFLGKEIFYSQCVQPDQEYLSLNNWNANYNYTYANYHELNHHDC
# In short: as §1
# [4] = target: ELF4 (Homo sapiens, UniProt Q99607 1-663)
# In short: as §1
# [5] = target: T3, ELK4 (Homo sapiens, UniProt P28324-2 1-405)
# T3 sequence: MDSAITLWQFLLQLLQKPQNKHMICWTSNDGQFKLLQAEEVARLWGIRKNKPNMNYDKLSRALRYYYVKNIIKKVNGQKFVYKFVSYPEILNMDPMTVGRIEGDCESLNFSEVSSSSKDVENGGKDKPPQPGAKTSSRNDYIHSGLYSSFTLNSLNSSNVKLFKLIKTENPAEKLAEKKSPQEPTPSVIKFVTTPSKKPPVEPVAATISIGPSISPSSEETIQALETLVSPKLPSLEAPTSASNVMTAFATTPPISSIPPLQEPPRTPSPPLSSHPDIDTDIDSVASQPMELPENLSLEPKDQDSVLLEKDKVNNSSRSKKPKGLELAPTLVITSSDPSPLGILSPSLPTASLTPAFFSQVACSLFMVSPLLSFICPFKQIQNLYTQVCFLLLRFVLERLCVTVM
# In short: as §1
# [6] = target: T4, ETV2 (Homo sapiens, UniProt O00321 1-342)
# T4 sequence: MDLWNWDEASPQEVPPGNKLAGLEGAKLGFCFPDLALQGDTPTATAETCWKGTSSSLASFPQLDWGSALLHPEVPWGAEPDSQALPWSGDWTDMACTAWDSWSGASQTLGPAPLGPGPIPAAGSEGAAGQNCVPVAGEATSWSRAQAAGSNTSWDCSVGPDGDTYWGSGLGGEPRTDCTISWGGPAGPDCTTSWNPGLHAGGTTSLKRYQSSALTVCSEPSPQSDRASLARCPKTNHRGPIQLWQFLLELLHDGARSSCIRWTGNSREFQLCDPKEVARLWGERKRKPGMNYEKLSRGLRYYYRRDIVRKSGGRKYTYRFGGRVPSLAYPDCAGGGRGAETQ
# In short: as §1
# [7] = target: T5, ELF3 (Homo sapiens, UniProt P78545 1-371)
# T5 sequence: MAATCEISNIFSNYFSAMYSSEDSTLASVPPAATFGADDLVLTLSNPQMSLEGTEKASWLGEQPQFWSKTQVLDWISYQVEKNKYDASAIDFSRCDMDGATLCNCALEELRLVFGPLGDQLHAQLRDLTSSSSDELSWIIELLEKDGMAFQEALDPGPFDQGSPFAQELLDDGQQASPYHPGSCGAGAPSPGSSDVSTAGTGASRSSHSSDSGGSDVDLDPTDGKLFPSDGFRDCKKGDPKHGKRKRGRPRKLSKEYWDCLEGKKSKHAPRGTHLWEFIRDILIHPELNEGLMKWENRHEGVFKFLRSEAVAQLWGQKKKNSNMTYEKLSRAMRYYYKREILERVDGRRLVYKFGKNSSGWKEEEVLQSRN
# In short: as §1
# [8] = target: ETV1 (Homo sapiens, UniProt P50549 1-477)
# In short: as §1
# [9] = target: T6, ERF (Homo sapiens, UniProt P50548 1-548)
# T6 sequence: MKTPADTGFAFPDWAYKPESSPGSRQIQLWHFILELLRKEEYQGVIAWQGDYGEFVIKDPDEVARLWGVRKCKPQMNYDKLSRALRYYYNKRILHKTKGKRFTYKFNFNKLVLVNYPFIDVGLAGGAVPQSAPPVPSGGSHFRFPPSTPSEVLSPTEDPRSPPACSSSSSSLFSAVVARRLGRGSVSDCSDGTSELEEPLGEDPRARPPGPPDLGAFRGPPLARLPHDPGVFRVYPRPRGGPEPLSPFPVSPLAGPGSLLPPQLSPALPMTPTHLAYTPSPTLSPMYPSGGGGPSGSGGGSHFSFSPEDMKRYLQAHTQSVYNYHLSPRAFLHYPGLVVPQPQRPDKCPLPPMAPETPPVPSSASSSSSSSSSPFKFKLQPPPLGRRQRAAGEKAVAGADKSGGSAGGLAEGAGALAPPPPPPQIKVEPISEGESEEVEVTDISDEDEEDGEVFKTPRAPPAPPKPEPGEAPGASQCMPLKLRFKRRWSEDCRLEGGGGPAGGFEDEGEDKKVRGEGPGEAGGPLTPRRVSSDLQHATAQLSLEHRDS
# In short: as §1
# [10] = target: T7, ETV3L (Homo sapiens, UniProt Q6ZN32 1-361)
# T7 sequence: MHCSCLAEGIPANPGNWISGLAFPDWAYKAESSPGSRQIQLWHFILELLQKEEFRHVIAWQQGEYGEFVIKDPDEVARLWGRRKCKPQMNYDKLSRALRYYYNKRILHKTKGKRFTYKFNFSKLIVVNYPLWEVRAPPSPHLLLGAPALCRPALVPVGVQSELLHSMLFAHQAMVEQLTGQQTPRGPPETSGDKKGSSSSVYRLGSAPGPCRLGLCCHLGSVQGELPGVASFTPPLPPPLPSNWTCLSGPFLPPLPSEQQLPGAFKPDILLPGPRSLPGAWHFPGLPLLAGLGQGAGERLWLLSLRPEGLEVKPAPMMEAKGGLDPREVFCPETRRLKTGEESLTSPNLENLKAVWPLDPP
# In short: as §1
# [11] = target: T8, ETS2 (Homo sapiens, UniProt P15036 1-469)
# T8 sequence: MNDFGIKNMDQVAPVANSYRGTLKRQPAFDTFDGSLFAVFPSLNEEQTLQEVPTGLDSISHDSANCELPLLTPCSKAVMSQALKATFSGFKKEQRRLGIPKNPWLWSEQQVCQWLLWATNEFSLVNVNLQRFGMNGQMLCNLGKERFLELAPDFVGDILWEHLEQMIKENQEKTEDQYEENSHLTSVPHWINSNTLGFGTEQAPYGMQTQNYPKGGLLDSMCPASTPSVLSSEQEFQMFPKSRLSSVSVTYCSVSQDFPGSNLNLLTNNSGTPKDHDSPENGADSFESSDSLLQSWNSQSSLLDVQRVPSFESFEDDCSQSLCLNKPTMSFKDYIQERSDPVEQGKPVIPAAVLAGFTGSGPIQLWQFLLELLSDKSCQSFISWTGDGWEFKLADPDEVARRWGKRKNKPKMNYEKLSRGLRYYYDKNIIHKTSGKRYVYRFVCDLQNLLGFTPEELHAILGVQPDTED
# In short: as §1
# [12] = target: T9, SPDEF (Homo sapiens, UniProt O95238 1-335)
# T9 sequence: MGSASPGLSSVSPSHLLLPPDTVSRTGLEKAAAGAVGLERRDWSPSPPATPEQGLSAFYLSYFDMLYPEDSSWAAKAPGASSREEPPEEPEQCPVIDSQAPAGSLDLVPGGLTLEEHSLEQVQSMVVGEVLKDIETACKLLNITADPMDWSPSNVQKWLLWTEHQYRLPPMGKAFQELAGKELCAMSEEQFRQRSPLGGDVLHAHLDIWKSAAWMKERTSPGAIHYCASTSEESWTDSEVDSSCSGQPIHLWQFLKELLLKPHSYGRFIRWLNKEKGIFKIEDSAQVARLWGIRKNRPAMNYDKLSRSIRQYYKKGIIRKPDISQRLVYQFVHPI
# In short: as §1
# [13] = target: T10, ETV7 (Homo sapiens, UniProt Q9Y603 1-341)
# T10 sequence: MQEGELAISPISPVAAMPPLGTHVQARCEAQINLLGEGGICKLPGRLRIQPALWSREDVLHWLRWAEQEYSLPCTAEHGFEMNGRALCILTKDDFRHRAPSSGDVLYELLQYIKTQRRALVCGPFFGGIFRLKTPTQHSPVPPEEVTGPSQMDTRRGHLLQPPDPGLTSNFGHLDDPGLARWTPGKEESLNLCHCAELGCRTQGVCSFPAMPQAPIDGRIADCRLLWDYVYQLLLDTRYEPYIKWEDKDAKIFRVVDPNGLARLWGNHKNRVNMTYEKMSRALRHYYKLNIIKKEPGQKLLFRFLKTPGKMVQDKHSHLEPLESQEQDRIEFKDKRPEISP
# In short: as §1
# [14] = target: T11, ELF5 (Homo sapiens, UniProt Q9UKW6-2 1-255)
# T11 sequence: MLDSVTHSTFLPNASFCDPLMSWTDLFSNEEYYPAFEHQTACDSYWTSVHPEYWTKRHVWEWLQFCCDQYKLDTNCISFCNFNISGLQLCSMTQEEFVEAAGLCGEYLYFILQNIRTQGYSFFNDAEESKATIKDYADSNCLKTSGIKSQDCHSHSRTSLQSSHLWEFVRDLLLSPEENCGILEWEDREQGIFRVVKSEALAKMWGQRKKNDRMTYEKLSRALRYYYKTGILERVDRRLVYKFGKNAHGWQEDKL
# In short: as §1
# [15] = target: T12, ETV3 (Homo sapiens, UniProt P41162-2 1-143)
# T12 sequence: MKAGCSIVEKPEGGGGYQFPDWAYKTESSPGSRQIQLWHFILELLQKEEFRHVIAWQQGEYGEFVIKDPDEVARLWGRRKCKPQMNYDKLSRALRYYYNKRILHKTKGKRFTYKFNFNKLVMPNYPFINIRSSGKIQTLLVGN
# In short: as §1
# [16] = target: ETV6 (Homo sapiens, UniProt P41212 1-452)
# In short: as §1
# Sequence of ELF4 (Q99607 whole entry): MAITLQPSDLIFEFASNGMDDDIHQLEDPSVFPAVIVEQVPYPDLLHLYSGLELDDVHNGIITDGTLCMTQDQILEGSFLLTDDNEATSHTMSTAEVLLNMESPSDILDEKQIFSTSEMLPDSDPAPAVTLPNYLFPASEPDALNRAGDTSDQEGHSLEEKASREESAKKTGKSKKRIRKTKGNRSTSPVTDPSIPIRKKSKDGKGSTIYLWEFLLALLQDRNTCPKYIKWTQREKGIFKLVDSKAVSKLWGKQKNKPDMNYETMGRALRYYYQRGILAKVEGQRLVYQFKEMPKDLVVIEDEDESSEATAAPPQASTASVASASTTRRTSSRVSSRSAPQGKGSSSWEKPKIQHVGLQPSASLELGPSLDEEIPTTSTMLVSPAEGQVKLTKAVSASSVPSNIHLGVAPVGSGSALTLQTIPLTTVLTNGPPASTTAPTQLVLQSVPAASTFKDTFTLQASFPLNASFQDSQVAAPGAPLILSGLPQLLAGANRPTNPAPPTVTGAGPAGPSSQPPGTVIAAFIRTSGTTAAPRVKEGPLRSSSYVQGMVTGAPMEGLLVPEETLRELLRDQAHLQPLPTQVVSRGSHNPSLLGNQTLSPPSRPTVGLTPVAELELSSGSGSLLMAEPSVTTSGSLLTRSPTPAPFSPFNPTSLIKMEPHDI
# Sequence of ETV6 (P41212 whole entry): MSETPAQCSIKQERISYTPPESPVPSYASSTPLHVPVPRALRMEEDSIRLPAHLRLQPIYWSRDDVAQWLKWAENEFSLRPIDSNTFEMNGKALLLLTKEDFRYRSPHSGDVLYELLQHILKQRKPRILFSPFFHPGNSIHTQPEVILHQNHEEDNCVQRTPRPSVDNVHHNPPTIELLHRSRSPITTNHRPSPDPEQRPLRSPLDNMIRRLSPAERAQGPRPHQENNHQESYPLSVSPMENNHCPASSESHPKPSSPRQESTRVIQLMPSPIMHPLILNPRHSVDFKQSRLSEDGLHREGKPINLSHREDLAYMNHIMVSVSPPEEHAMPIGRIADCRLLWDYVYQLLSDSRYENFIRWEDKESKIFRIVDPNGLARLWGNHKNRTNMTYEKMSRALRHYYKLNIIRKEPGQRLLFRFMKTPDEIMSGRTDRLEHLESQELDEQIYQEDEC
# Sequence of ETV1 (P50549 whole entry): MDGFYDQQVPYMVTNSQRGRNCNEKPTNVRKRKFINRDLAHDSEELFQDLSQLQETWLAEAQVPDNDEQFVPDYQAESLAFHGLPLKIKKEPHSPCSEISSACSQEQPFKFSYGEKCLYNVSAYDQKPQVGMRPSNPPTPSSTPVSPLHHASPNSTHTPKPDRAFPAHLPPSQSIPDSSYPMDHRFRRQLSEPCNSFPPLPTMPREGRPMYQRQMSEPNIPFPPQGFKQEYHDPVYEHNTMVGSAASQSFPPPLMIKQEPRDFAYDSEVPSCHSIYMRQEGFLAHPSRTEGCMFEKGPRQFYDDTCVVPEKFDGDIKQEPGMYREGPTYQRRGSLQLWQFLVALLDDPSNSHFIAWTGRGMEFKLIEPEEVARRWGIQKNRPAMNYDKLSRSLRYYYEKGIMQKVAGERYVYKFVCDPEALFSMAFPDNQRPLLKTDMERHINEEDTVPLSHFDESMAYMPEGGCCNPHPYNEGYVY
# Sequence of ETV5 (P41161 whole entry): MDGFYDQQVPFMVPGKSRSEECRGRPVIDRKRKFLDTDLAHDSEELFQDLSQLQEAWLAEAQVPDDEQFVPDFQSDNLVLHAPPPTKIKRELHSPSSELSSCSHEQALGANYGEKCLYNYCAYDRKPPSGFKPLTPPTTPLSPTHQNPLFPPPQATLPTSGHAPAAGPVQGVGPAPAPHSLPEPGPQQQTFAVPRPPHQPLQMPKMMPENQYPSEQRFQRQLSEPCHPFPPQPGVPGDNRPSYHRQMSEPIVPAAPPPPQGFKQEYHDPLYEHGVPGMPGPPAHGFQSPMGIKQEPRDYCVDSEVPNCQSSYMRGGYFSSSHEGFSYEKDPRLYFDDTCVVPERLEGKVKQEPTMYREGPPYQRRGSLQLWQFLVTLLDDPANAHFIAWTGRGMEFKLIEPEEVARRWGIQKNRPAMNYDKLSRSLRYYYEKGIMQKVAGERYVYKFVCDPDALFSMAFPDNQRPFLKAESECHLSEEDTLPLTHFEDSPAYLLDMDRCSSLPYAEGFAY
Sequence,binding signal [1],binding signal [2],binding signal [3],binding signal [4],binding signal [5],binding signal [6],binding signal [7],binding signal [8],binding signal [9],binding signal [10],binding signal [11],binding signal [12],binding signal [13],binding signal [14],binding signal [15],binding signal [16]
GTATGC,"1.15 fold enrichment (6-mer frequency, TF over GST control)","1.17 fold enrichment (6-mer frequency, TF over GST control)","1.14 fold enrichment (6-mer frequency, TF over GST control)","1.16 fold enrichment (6-mer frequency, TF over GST control)","1.23 fold enrichment (6-mer frequency, TF over GST control)","1.25 fold enrichment (6-mer frequency, TF over GST control)","1.1 fold enrichment (6-mer frequency, TF over GST control)","1.12 fold enrichment (6-mer frequency, TF over GST control)","1.05 fold enrichment (6-mer frequency, TF over GST control)","1.23 fold enrichment (6-mer frequency, TF over GST control)","1.24 fold enrichment (6-mer frequency, TF over GST control)","1.18 fold enrichment (6-mer frequency, TF over GST control)","1.27 fold enrichment (6-mer frequency, TF over GST control)","1.11 fold enrichment (6-mer frequency, TF over GST control)","1.24 fold enrichment (6-mer frequency, TF over GST control)","1.09 fold enrichment (6-mer frequency, TF over GST control)"
ACATGT,"1.03 fold enrichment (6-mer frequency, TF over GST control)","1.16 fold enrichment (6-mer frequency, TF over GST control)","1.13 fold enrichment (6-mer frequency, TF over GST control)","1.15 fold enrichment (6-mer frequency, TF over GST control)","1.27 fold enrichment (6-mer frequency, TF over GST control)","1.21 fold enrichment (6-mer frequency, TF over GST control)","1.02 fold enrichment (6-mer frequency, TF over GST control)","1.09 fold enrichment (6-mer frequency, TF over GST control)","1.15 fold enrichment (6-mer frequency, TF over GST control)","1.19 fold enrichment (6-mer frequency, TF over GST control)","1.15 fold enrichment (6-mer frequency, TF over GST control)","1.19 fold enrichment (6-mer frequency, TF over GST control)","1.16 fold enrichment (6-mer frequency, TF over GST control)","1.12 fold enrichment (6-mer frequency, TF over GST control)","1.16 fold enrichment (6-mer frequency, TF over GST control)","1.14 fold enrichment (6-mer frequency, TF over GST control)"
